Screening results (PubChem BioAssay)
Methyltransferases – Primary Screen for Target Class Profiling of Small Molecule Inhibitors of Methyltransferases. calls only at 40 µM. purified enzyme, MTase-Glo SAH luminescence; stronger effect = lower value. 3.9% of 25,000 active. AID 1745853, 2022; call rule not given here
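Each enzyme was reacted with SAM and its substrate, with compounds tested once at 40 uM; SAH formed was read by MTase-Glo luminescence.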
MTase-Glo ctr – inhibits MTase-Glo coupling enzymes without methyltransferase. shares compounds with Methyltransferases. MTase-Glo coupled enzymes, SAH conversion luminescence, no MTase. Potency, µM (series often up to 57.3 µM), without a hit: at the top dose activity change, negative = inhibition, hits mostly inhibitors. 6% of 180 active. AID 1745851; active = well fitted inhibition curve with a large enough effect; inconclusive = small, poorly fitted or top-dose-only effect; note: potency is the fitted concentration of half-maximal effect
The depositor's hits bear a star; i = inactive; u = inconclusive; + = active, no number; [ ] = remark or other dose. Many of the other results were omitted from the sample, so hits are more common in it than they were. % is set by controls: 0 for no effect and ±100 for the full control effect.

SMILES	Methyltransferases	others
CCOC(=O)c1cc2n(n1)CC(C)(C(=O)NC1CCC(C)CC1)N(c1ccccc1OC)C2=O (configuration not stated)	i
CC1CCCCN1CCCNC(=O)c1cc2c(s1)CN(C1CCCC1)C2 (configuration not stated)	+	MTase-Glo ctr=2%
c1ccc(CNc2cc(-c3cc(N4CCCCC4)ncn3)c3cc[nH]c3n2)nc1	+	MTase-Glo ctr=-9%
Cc1ccc(N2CCN(S(=O)(=O)c3ccc4c(c3)n(C)c(=O)n4C)CC2)c(C)c1	i
O=C(NCc1ccc(F)cc1)c1ccc2c(=O)nc3c(-c4ccc(Cl)cc4)n[nH]n3c2c1	i
Cc1ccc(CNC(=O)C2(C)Cn3nc(C(=O)NCCCc4ccccc4)cc3C(=O)N2C)cc1 (configuration not stated)	i
COc1cccc(OC)c1-c1ccc(C[C@H](NC(=O)c2c(Cl)cccc2Cl)C(=O)O)cc1	i
Cn1c(=O)c2ccc(C(=O)NC3CCCCC3)cc2n2c(SCC(=O)Nc3ccccc3F)nnc12	i
COCCNc1cc(-c2noc([C@@H]3CCCN3CC(C)C)n2)ccn1	+	MTase-Glo ctr=-3%[85.7 µM]
COc1ccc(-c2n[nH]n3c2nc(=O)c2ccc(C(=O)NCc4cccnc4)cc23)cc1	i
CN1CCC(N2C[C@@H]3C[C@H]2C(=O)N(CC2CC2)c2ccccc2O3)CC1	+	MTase-Glo ctr=-5%[85.7 µM]
COc1ccccc1N1C(=O)c2cc3ccccc3n2CC1(C)C(=O)NC1CCCCCC1 (configuration not stated)	i
COc1ccccc1CNC(=O)C1(C)Cn2nc(-c3ccccc3)cc2C(=O)N1c1cccc(F)c1 (configuration not stated)	i
O=C(NCc1ccccc1)c1ccc2c(=O)nc3c(-c4ccc(Cl)cc4)n[nH]n3c2c1	i
O=C(NCCCCCCNC(=O)c1cccnc1)c1cccnc1	i
CCN(CC)Cc1cnc2c(C(=O)N3CCCN4CCC[C@H]4C3)cnn2c1	+	MTase-Glo ctr=2%
COc1ccc(C2Oc3c(OC)cc(CCCO)cc3C2COC2OC(CO)C(O)C(O)C2O)cc1OC (configuration not stated)	i
Cc1cc2c(cc3n2CC(C)(C(=O)NC2CCCCCC2)N(CCC(C)C)C3=O)o1 (configuration not stated)	i
COc1cccc(CN2CCCC3(CNc4ccccc4[S+](=O)([O-])N3)C2)c1 (configuration not stated)	+	MTase-Glo ctr=-5%
CC(C)NC(=O)c1ccccc1OCC1CCCN(Cc2cn(C)c3ccccc23)C1 (configuration not stated)	+	MTase-Glo ctr=4%
COc1ccc(O)c(CN2CCCC(Nc3ccc(F)cc3)C2)c1 (configuration not stated)	i
CC1(CO)CC[C@]2(C(=O)O[C@@H]3O[C@H](CO)[C@@H](O)[C@H](O)[C@H]3O)CC[C@]3(C)C(=CCC4[C@@]5(C)CC[C@H](O[C@@H]6O[C@H](C(=O)O)[C@@H](O)[C@H](O)[C@H]6O)C(C)(C)C5CC[C@]43C)C2C1 (some centres not stated)	i
CCOC(=O)c1cc2n(n1)CC(C)(C(=O)NC1CCCCC1)N(Cc1ccc(OC)cc1)C2=O (configuration not stated)	i
CC1(COCC2CC2)COc2ccc(C(=O)Nc3cccc([S+](C)(=O)[O-])c3)cc2N1 (configuration not stated)	i
COCCCNC(=O)c1cnc2c(c1)N(C(=O)Cc1cn(C)c3ccccc13)CCC2	i
SMILES	Methyltransferases	others
CC1(C(=O)NC2CCCCC2)Cn2c(cc3sccc32)C(=O)N1CCCc1ccccc1 (configuration not stated)	i
COc1ccc(-c2cc(C(O)C3CCCCN3)c3ccccc3n2)cc1 (configuration not stated)	i
Cn1cnc(CN2CCNc3cc(Nc4ccccc4)ncc3C2)c1	+	MTase-Glo ctr=3%[85.7 µM]
COc1ccccc1CNC(=O)C1(C)Cn2c(cc3ccccc32)C(=O)N1Cc1ccc(OC(C)C)cc1 (configuration not stated)	i
COc1ccc(CNC(=O)C2(C)Cn3cnc(C(=O)Nc4ccc(Cl)cn4)c3C(=O)N2C2CC2)cc1 (configuration not stated)	i
Cc1noc2c(N3CCOCC3)cc(-c3cccnc3)nc12	i
NC(Cc1cccc(-c2ccccc2CP(=O)(O)O)c1)C(=O)O (configuration not stated)	i
COc1ccc(OC)c(S(=O)(=O)N2CCc3nc(-c4ccccc4)[nH]c3C2)c1	i
C=C1CCC[C@]2(C)CC[C@@](O)(C(=C)C(=O)O)C[C@@H]12	i
O=C(O)c1cc([N+](=O)[O-])ccc1NCCCc1ccccc1	i
CC(C)=CC/C=C(/C)[C@H]1CC[C@]2(C)[C@@H]1[C@H](O)CC1[C@@]3(C)CC[C@H](O)C(C)(C)[C@@H]3[C@@H](O[C@@H]3O[C@H](CO)[C@@H](O)[C@H](O)[C@H]3O[C@@H]3O[C@@H](C)[C@H](O)[C@@H](O)[C@H]3O)C[C@]12C (some centres not stated)	i
COc1ccc(-c2cc3n(n2)CC(C)(C(=O)NCc2ccccc2OC)N(C2CC2)C3=O)cc1 (configuration not stated)	i
CCOC(=O)c1cc2n(n1)CC(C)(C(=O)NCCOC)N(c1ccc(F)cc1)C2=O (configuration not stated)	i
O=c1c2ccccc2n2c(SCc3cccc(F)c3)nnc2n1CCc1ccccc1	i
COc1ccc(-c2cc3n(n2)CC(C)(C(=O)NCc2ccccc2OC)N(Cc2ccc(Cl)cc2)C3=O)cc1 (configuration not stated)	i
COc1ccc(C(=O)Nc2ccc3c(c2)C(=O)N(C)C2=NCCN23)cc1OC	i
CN1C(=O)c2cc(NC(=O)CCC(=O)N3CCOCC3)ccc2N2CCN=C12	i
